# In all, about 330,000 compounds went through this assay and about 1,900 (0.58%) were called active. About 4% were inconclusive and are not listed. No stated cut-off is given here; in the data, inconclusive means inhibition above about 70% without an active follow-up result; inactive means below that. The list is a sample of the results. Results with a measured potency or affinity are listed apart.
# Assay: M. tuberculosis growth inhibition, HTS (AID 449762);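 further: bacterial growth assessed after seven days of incubation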
# Conditions: M. tuberculosis H37Rv growth inhibition, 7H9 media; at 25 µM; hits give high values
row,SMILES,inhibition
1,CC(C)(C)OC(=O)N1CCC[C@H]1c1nnc(SCc2c(F)cccc2Cl)o1,5.9% (inactive)
2,CCCNC(=O)c1ccc(-c2nc3ccccc3s2)s1,11% (inactive)
3,Cc1noc(C)c1COC(=O)c1ccc(-c2nc3ccccc3s2)s1,-0.34% (inactive)
4,CCCN(CC(=O)Nc1cc(Cl)ccc1Cl)C(=O)c1ccccn1,-9.27% (inactive)
5,Cc1ccc(SCCN2CCC(NC(=O)OCc3ccccc3)CCC2=O)cc1 (stereo not given),-5.79% (inactive)
6,O=C(NC1CCC(=O)N(CCSc2ccccc2)CC1)OCc1ccccc1 (stereo not given),1.1% (inactive)
7,COc1cc(C(C(=O)NCC2CCCO2)N(C(=O)Cn2nnc3ccccc32)c2ccc(C(C)=O)cc2)ccc1O (stereo not given),-7.43% (inactive)
8,CCCCNC(=O)C1CC(c2ccccc2[N+](=O)[O-])=NO1 (stereo not given),0.43% (inactive)
9,CCOC(=O)c1ccc(CSc2nnc(N)s2)cc1,3.29% (inactive)
10,CCOC(=O)CSc1nc(C2CC2)cc(-c2ccc(Cl)cc2)c1C#N,-4.91% (inactive)
11,Clc1ccc(-c2nnc(Sc3nc4ccccc4o3)c3ccccc23)cc1,-4.13% (inactive)
12,Cc1ccc(-c2nnc(Sc3nc4ccccc4o3)c3ccccc23)cc1,-10.4% (inactive)
13,CCc1nc2cccnc2n1-c1ccc(CC(=O)O)cc1,-1.43% (inactive)
14,Fc1ccc(N2CCN(C(=S)NCc3ccco3)CC2)cc1,1.09% (inactive)
15,CC1CCCN(C(=S)SCC(=O)c2cc(Br)cc(Br)c2O)C1 (stereo not given),1.93% (inactive)
16,O=C(CSC(=S)N1CCCC1)c1ccccc1,-7.15% (inactive)
17,Cc1cc(NC(=O)CSc2n[nH]c(CC(C)C)n2)no1,-10.9% (inactive)
18,Cc1ncc(CN2CCC(n3nccc3NC(=O)c3ccccc3)CC2)s1,-15.1% (inactive)
19,CCn1cc2nc(SCC(=O)Nc3ccc(F)cc3F)n(Cc3ccccc3)c(=O)c2n1,-4.3% (inactive)
20,CN(C)CCCN(C(=O)c1ccc(Br)s1)c1nc2cc3c(cc2s1)OCCO3,9.92% (inactive)
21,CN(C)CCCN(C(=O)c1cc2cc([N+](=O)[O-])ccc2s1)c1nc2cc3c(cc2s1)OCCO3,-1.83% (inactive)
22,COc1ccc(C(C[N+](=O)[O-])c2c(-c3ccccc3)cc3ccccn23)cc1 (stereo not given),-3.56% (inactive)
23,COc1ccc(C(C[N+](=O)[O-])c2c(-c3ccccc3)cc3ccccn23)cc1OC (stereo not given),-0.65% (inactive)

row,SMILES,inhibition
1,Cc1cccc(Cn2c(SCC(=O)Nc3ccccc3)nc3c2c(=O)[nH]c(=O)n3C)c1,-13.5% (inactive)
2,CCCC(c1nnnn1CC1CCCO1)N1CCN(c2cc(Cl)ccc2C)CC1 (stereo not given),1.1% (inactive)
3,CCCCCCCc1nc2nc(C)c(Br)c(=O)n2[nH]1,8.34% (inactive)
4,CCCn1c(SCC(=O)Nc2ccc3c(c2)OCCO3)nnc1-c1ccco1,-7.16% (inactive)
5,O=C(C[C@@H]1C/C=C\C[C@H](NC(=O)OCC2c3ccccc3-c3ccccc32)C(=O)OC[C@@H]2CCCN2C1=O)N[C@@H](CO)Cc1ccccc1,1.79% (inactive)
6,O=C(C[C@H]1C/C=C\C[C@H](NC(=O)OCC2c3ccccc3-c3ccccc32)C(=O)OC[C@@H]2CCCN2C1=O)N[C@H](CO)Cc1ccccc1,-0.02% (inactive)
7,Cc1occc1-c1nnc(SCC(=O)N(C)c2ccccc2)n1C,-1.83% (inactive)
8,CC(=O)c1ccc(OCC(O)COc2ccc(C(C)=O)cc2)cc1,6.86% (inactive)
9,CC(C)(c1ccccc1)c1ccc(OCC(O)CN2CCCC2)cc1 (stereo not given),1.65% (inactive)
10,O=C(O)c1ccc(NC(=O)c2cccc(S(=O)(=O)Nc3ccc(C(=O)O)cc3)c2)cc1,-1.83% (inactive)
11,O=C(CN1CCN(c2ccc(O)cc2)CC1)Nc1ccccc1C(=O)NCCc1ccccc1,-9.61% (inactive)
12,COc1ccccc1N1CCN(CC(=O)Nc2ccccc2C(=O)NCCc2ccccc2)CC1,33.8% (inactive)
13,COc1cc(NS(=O)(=O)c2cc3c(cc2C)NC(=O)CO3)cc(OC)c1,-11.6% (inactive)
14,OC(COc1ccc(Cl)cc1Cl)Cn1ccnc1 (stereo not given),-1.41% (inactive)
15,OC(Cn1ccnc1)c1ccc(Cl)cc1Cl (stereo not given),-8.18% (inactive)
16,CCOC(=O)C1=C(CC)Nc2ccccc2N/C1=N\S(=O)(=O)c1ccccc1OC,-0.62% (inactive)
17,CC1(C)Cc2c(sc(NC(=O)C(C)(C)C)c2C#N)C(C)(C)N1,-3.46% (inactive)
18,Cc1ccc(N=c2ssnc2Cl)cc1,0.3% (inactive)
19,COc1cc(N=c2ssnc2Cl)cc(OC)c1OC,-3.23% (inactive)
20,O=C(O)c1ccc(S(=O)(=O)N2CCC(n3nnc4cc(C(F)(F)F)ccc43)CC2)cc1,1.41% (inactive)
21,C/C(=N\Nc1cc(Cl)nc(C)n1)c1ccc(C)cc1,66.8% (inactive)
22,C/C(=N\Nc1cc(Cl)nc(C)n1)c1ccccc1,5.34% (inactive)
23,Cc1ccc(S(=O)(=O)N2CCN(C(=O)COC(=O)/C=C/c3ccc(F)cc3)CC2)c(C)c1,-1.22% (inactive)

row,SMILES,inhibition
1,CCCOc1ccc(N2CC(C(=O)Nc3ccccc3C(=O)NC)CC2=O)cc1 (stereo not given),-2.1% (inactive)
2,O=C(CSc1ncnc2nc[nH]c12)c1ccccc1,9.21% (inactive)
3,COc1ccc(C(=O)CSc2ncnc3nc[nH]c23)cc1,-0.73% (inactive)
4,O=C(c1ccc(Cl)cc1)C1CCN(C(=O)c2ccc(F)cc2)CC1,4.03% (inactive)
5,Cc1ccc(OC(=O)CN2C(=O)c3ccccc3C2=O)cc1C,-4.28% (inactive)
6,Cc1cc(C)cc(OC(=O)CCN2C(=O)c3ccccc3C2=O)c1,-5.68% (inactive)
7,CC(C)c1ccc(OCC(=O)N(Cc2ccco2)C2CCS(=O)(=O)C2)cc1 (stereo not given),11.8% (inactive)
8,CCC(=O)N1CC(=O)Nc2ccc(F)cc2C1c1ccccc1 (stereo not given),-3.58% (inactive)
9,CC(C)NC(=O)N(C)C[C@H]1Oc2c(NC(=O)C3CC3)cccc2C(=O)N([C@H](C)CO)C[C@@H]1C,1.1% (inactive)
10,CC(C)CCNC(=O)C(c1ccc(O)cc1)N(Cc1cccs1)C(=O)C1COc2ccccc2O1 (stereo not given),22.4% (inactive)
11,CCOc1cccc(N(C(=O)C2COc3ccccc3O2)C(C(=O)NC2CCCCC2)c2ccc(O)cc2)c1 (stereo not given),-4.43% (inactive)
12,CC(=O)N1CCOc2ccc(S(=O)(=O)N3CCC(C(=O)Nc4ccc(C)c(C)c4)CC3)cc21,5.83% (inactive)
13,CC(Oc1cc2oc(=O)c3c(c2cc1Cl)CCC3)C(=O)NCc1ccccn1 (stereo not given),31% (inactive)
14,CC(Oc1ccc2c3c(c(=O)oc2c1)CCCC3)C(=O)NCc1ccccn1 (stereo not given),33.2% (inactive)
15,CCNc1cc(N2CCN(C)CC2)ccc1[N+](=O)[O-],-1.18% (inactive)
16,COc1cccc(NC(=S)N2CCc3cc(OC)c(OC)cc3C2)c1,1.01% (inactive)
17,CCOc1ccc(S(=O)(=O)N(C)c2ccc(OCC(=O)NCc3ccc(C(=O)OC)cc3)cc2)cc1,-3.45% (inactive)
18,Cc1cccn2c(=O)c3cc(C(=O)NCCc4ccccc4)c(=N)n(CC4CCCO4)c3nc12 (stereo not given),4.7% (inactive)
19,FC(F)(F)c1cc(Cl)c2nc(-c3ccccc3)cn2c1,4.79% (inactive)
20,COc1ccc(N(C(=O)Nc2ccc(Cl)cc2)C2=NCCC2)cc1,42.5% (inactive)
21,O=C(Nc1ccccc1)N(C1=NCCC1)c1ccc(OC(F)F)cc1,-0.82% (inactive)
22,COCC1CCN(C(=O)c2cc(COc3ccc(F)cc3F)on2)C1 (stereo not given),-0.65% (inactive)
23,O=C(c1cc(COc2ccc(F)cc2F)on1)N1CC[C@@H]2CCCC[C@H]2C1,8.08% (inactive)

row,SMILES,inhibition
1,CC(NC(=O)c1cc(F)c(F)cc1Cl)C1CC2CCC1C2 (stereo not given),9.14% (inactive)
2,O=C(Nc1cccc(F)c1)N1CCN(C/C=C/c2ccccc2)CC1,-4.24% (inactive)
3,Cc1cc(C)cc(NC(=O)N2CCN(C/C=C/c3ccccc3)CC2)c1,6.44% (inactive)
4,O=C1NC(=O)C2(Cc3ccccc3N3CCCC32)C(=O)N1Cc1ccccc1 (stereo not given),-3.61% (inactive)
5,C=CCNC(=O)/C(=C/c1cn(-c2ccccc2)nc1-c1cccc([N+](=O)[O-])c1)NC(=O)c1ccccc1,9.03% (inactive)
6,O=[N+]([O-])/C(N=Nc1ccccc1)=N\Nc1ccccc1,-2.92% (inactive)
7,NC(=O)/C(N=Nc1ccccc1)=N/Nc1ccccc1,63.8% (inactive)
8,O=C(Cn1nnc(-c2ccc(S(=O)(=O)N3CCCC3)cc2)n1)Nc1ccccc1-n1cccc1,-4.45% (inactive)
9,CN(CC(=O)Nc1ccc(F)cc1[N+](=O)[O-])Cc1ccccc1,6.03% (inactive)
10,Cc1cc(C(=O)O/N=C(\N)c2ccc(C(C)(C)C)cc2)no1,0.64% (inactive)
11,CCOC(=O)c1cc(/C(C)=N/OC(=O)c2ccc(Cl)cc2)on1,47.9% (inactive)
12,COc1cccc2c(=O)c3c([nH]c12)OC(C)(C)C3,1.96% (inactive)
13,NC(=O)c1ccsc1NC(=O)c1cc(=O)c2ccccc2o1,1.83% (inactive)
14,CC1=C(C(N)=O)C(c2ccccc2F)NC(=O)N1 (stereo not given),-4.59% (inactive)
15,O=C(N/N=C/c1ccc(F)cc1)c1cccc(NC(=O)c2ccc(F)cc2)c1,9.14% (inactive)
16,CC(C)(C)NC(=O)COC(=O)c1cc(Cl)ccc1[N+](=O)[O-],-0.3% (inactive)
17,CC(NC(=O)COC(=O)c1ccc(Cl)cc1O)c1ccc(F)cc1 (stereo not given),2.35% (inactive)
18,CCOC(=O)c1ccc[n+](CC(=O)c2ccc(OC)cc2)c1,-6.92% (inactive)
19,CN(C)/C=C/C(=O)c1ccc([N+](=O)[O-])c(CS(=O)(=O)c2ccccc2)c1,4.59% (inactive)
20,OC1CCN(c2cc(-c3ccccc3)nc3cc(-c4ccc(F)cc4)nn23)CC1,14.2% (inactive)
21,Fc1ccc(-c2cc3nc(-c4ccccc4)cc(N4CCOCC4)n3n2)cc1,-0.86% (inactive)

# — PubChem BioAssay AID449762 (Southern Research Specialized Biocontainment Screening …, 2010)
